# Test results: the antibiotic and cytotoxicity screens of Wong et al. (2023)
# Hit rate of the full screen: of about 39,000 compounds, about 3,300 (8.5%) were called active. This excerpt belongs to a sample that is enriched for actives.
# System: HepG2
# Experiment: cytotoxicity call (relative viability < 0.9)
# Details: 10 µM
row,Compound,cytotoxicity call
1,C[C@@H]1CCCCO[C@H](CN(C)Cc2ccc(C(F)(F)F)cc2)[C@H](C)CN([C@H](C)CO)C(=O)c2cc(NC(=O)CCCN(C)C)ccc2O1,inactive
2,CNC[C@@H]1OCCCC[C@@H](C)Oc2ccc(NS(=O)(=O)c3c(C)noc3C)cc2C(=O)N([C@H](C)CO)C[C@@H]1C,inactive
3,C[C@H]1CN([C@@H](C)CO)C(=O)c2ccccc2-c2ccccc2CO[C@@H]1CN(C)Cc1ccccc1C(F)(F)F,inactive
4,C[C@H]1CN([C@@H](C)CO)C(=O)Cc2cc(NC(=O)C3CCCCC3)ccc2O[C@H]1CN(C)Cc1ccc(C(F)(F)F)cc1,inactive
5,COc1ccc(CN(C)C[C@@H]2OCCCC[C@H](C)Oc3ccc(NS(=O)(=O)c4ccc(Cl)cc4)cc3C(=O)N([C@@H](C)CO)C[C@H]2C)cc1,active
6,C[C@H]1CN([C@@H](C)CO)S(=O)(=O)c2ccc(C#CCN(C)C)cc2O[C@H]1CN(C)C(=O)c1ccccc1F,inactive
7,C[C@@H]1CN([C@H](C)CO)S(=O)(=O)c2ccc(C#Cc3ccncc3)cc2O[C@H]1CN(C)C(=O)Nc1ccc2c(c1)OCO2,inactive
8,C[C@H](CO)N1C[C@H](C)[C@@H](CN(C)Cc2ccc3c(c2)OCO3)Oc2ccc(NC(=O)CCN3CCOCC3)cc2CC1=O,inactive
9,NC[C@H](c1ccco1)N1CCc2ccccc2C1,inactive
10,C[C@H](CO)N1C[C@H](C)[C@H](CN(C)S(=O)(=O)c2ccccc2)OCCCC[C@H](C)Oc2ccc(NC(=O)Nc3ccc(F)cc3)cc2C1=O,inactive
11,COc1ccc([Si](C)(C)[C@H]2[C@H](CC(=O)N3Cc4ccccc4C[C@H]3CO)O[C@@]3(C(=O)N(Cc4cccc(N5CCOC5=O)c4)c4ccccc43)[C@@H]2C)cc1,inactive
12,C[C@@H]1CCCCO[C@@H](CN(C)C(=O)NC2CCCCC2)[C@H](C)CN([C@@H](C)CO)C(=O)c2cc(NC(=O)CCCCCC(=O)Nc3ccccc3N)ccc2O1,inactive
13,C[C@@H]1CN([C@H](C)CO)C(=O)c2cccc(NC(=O)NC3CCCCC3)c2O[C@@H]1CN(C)C(=O)Nc1ccc(C(F)(F)F)cc1,inactive
14,C[C@@H]1CCCCO[C@@H](CN(C)C(=O)Nc2ccccc2)[C@@H](C)CN([C@@H](C)CO)C(=O)c2cc(NC(=O)Nc3ccccc3)ccc2O1,inactive
15,O=C1N[C@@H](Cc2c[nH]c3ccccc23)COC(=O)[C@@H](Cc2ccc(F)cc2)CCC=CC[C@H]1CC(=O)N(CCO)Cc1ccccc1,inactive
16,Cc1noc(C)c1NC(=O)N(C)C[C@H]1Oc2ccc(NC(=O)Nc3ccc(C(F)(F)F)cc3)cc2CC(=O)N([C@@H](C)CO)C[C@@H]1C,inactive
17,CCN(CC)C(C)CN1c2ccccc2Sc2ccccc21.Cl (stereo not given),active
18,COc1cccc(-c2cn(CC[C@@H]3CC[C@H](NC(=O)CN(C)C)[C@H](CO)O3)nn2)c1,inactive
19,COc1ccc(-c2coc3c(O)c(O)c(OC)cc3c2=O)cc1,active
20,C[C@@H]1CN([C@@H](C)CO)C(=O)Cc2cc(NC(=O)Nc3cccc4ccccc34)ccc2O[C@H]1CN(C)Cc1ccc(C(F)(F)F)cc1,inactive
21,O=P(O)(O)C(Cl)(Cl)P(=O)(O)O,active
22,[N-]=[N+]=NCc1ccccc1C[C@]1(C(=O)NC[C@@H](O)CO)N=C(c2ccc(OCCCO)cc2)O[C@H]1c1ccccc1,inactive
23,C[C@@H]1CN([C@H](C)CO)C(=O)c2cc(NC(=O)CCC(F)(F)F)ccc2O[C@H]1CN(C)S(=O)(=O)c1cn(C)cn1,inactive
24,COc1ccc([C@@H]2CC=CC[C@H](C)Oc3ccccc3C(=O)N(C)[C@H](Cc3ccccc3)C(=O)N2)c(OC)c1,inactive

row,Compound,cytotoxicity call
1,Cn1cnc(S(=O)(=O)N2C[C@H](O)COC[C@H]3O[C@H](CC(=O)NC4Cc5ccccc5C4)CC[C@@H]32)c1,inactive
2,C=CCc1ccccc1OCC(O)CNC(C)C.Cl (stereo not given),active
3,COc1ccc(S(=O)(=O)N(C)C[C@@H]2Oc3ccc(NC(=O)Nc4cccc(C(F)(F)F)c4)cc3CC(=O)N([C@@H](C)CO)C[C@@H]2C)cc1Cl,active
4,C[C@@H]1CCCCO[C@@H](CN(C)S(=O)(=O)c2ccc(Cl)cc2)[C@@H](C)CN([C@@H](C)CO)C(=O)c2cc(NC(=O)CCC(F)(F)F)ccc2O1,inactive
5,CNC[C@@H]1Oc2ccc(NC(=O)CCN3CCOCC3)cc2CC(=O)N([C@H](C)CO)C[C@H]1C,inactive
6,C[C@H](CO)N1C[C@H](C)[C@H](CN(C)C(=O)Nc2ccc(F)cc2)OCCCC[C@H](C)Oc2ccc(NC(=O)c3ccccc3)cc2C1=O,inactive
7,C[C@H](CO)N1C[C@H](C)[C@H](CN(C)C(=O)Nc2cccc3ccccc23)OCCCC[C@H](C)Oc2ccc(NC(=O)C3CCCCC3)cc2C1=O,active
8,O=C(NO)c1ccc(C(=O)N/N=C/c2cccc(B(O)O)c2)cc1,inactive
9,C[C@@H]1CN([C@H](C)CO)C(=O)c2cc(NC(=O)Nc3ccccc3)ccc2O[C@H]1CN(C)Cc1ccc(-c2ccccc2)cc1,active
10,Cl.O=C1CC2(CCCC2)CC(=O)N1CCCCN1CCN(c2ncccn2)CC1,active
11,C[C@@H]1CN([C@@H](C)CO)C(=O)c2cc(NC(=O)Nc3ccccc3)ccc2O[C@@H](C)CCCCO[C@@H]1CN(C)C(=O)NC1CCCCC1,inactive
12,COc1ccc(CN(C)C[C@H]2OCCCC[C@@H](C)Oc3ccc(NC(=O)c4ccncc4)cc3C(=O)N([C@@H](C)CO)C[C@@H]2C)cc1,inactive
13,C[C@@H]1CN([C@H](C)CO)C(=O)c2c(c3ccccc3n2C)-c2ccccc2CO[C@H]1CN(C)Cc1ccc2c(c1)OCCN2C,inactive
14,COCC#Cc1ccc2c(c1)O[C@@H](CN(C)C(=O)c1ccccc1F)[C@H](C)CN([C@@H](C)CO)S2(=O)=O,inactive
15,C[C@H]1CCCCO[C@H](CN(C)Cc2ccccc2)[C@@H](C)CN([C@@H](C)CO)C(=O)c2cc(NC(=O)c3ccncc3)ccc2O1,inactive
16,Cc1ccc(S(=O)(=O)Nc2ccc3c(c2)C(=O)N([C@@H](C)CO)C[C@@H](C)[C@@H](CN(C)C(=O)Nc2ccc(F)cc2)OCCCC[C@@H](C)O3)cc1,inactive
17,C[C@@H]1CN([C@H](C)CO)C(=O)c2cc(NC(=O)c3ccccc3)ccc2O[C@@H](C)CCCCO[C@H]1CN(C)S(=O)(=O)c1ccc(Cl)cc1,active
18,Cc1noc(C)c1S(=O)(=O)Nc1ccc2c(c1)CC(=O)N([C@@H](C)CO)C[C@@H](C)[C@H](CN(C)C(=O)Nc1ccccc1)O2,inactive
19,C[C@]1(CC(=O)O)C(=O)N=C2C=CC=CN21,inactive
20,C[C@@H]1CCCCO[C@@H](CN(C)C(=O)Nc2ccc3c(c2)OCO3)[C@H](C)CN([C@H](C)CO)C(=O)c2cc(NS(=O)(=O)c3ccc(Cl)cc3)ccc2O1,inactive
21,COc1cccc(c1)CN1CC[C@]2(CC1)CN([C@H](CO)c1c2c2ccc(cc2n1C)OC)C(=O)Nc1ccc(cc1)F,inactive
22,C[C@H](CO)N1C[C@H](C)[C@H](CN(C)C(=O)c2ccncc2)Oc2cc(C#Cc3ccncc3)ccc2S1(=O)=O,active
23,C[C@@H]1CCCCO[C@@H](CN(C)Cc2ccc(C(F)(F)F)cc2)[C@@H](C)CN([C@H](C)CO)C(=O)c2cc(NC(=O)Cc3ccccc3)ccc2O1,active
24,C[C@H](CO)N1C[C@H](C)[C@H](CN(C)Cc2ccc(C(F)(F)F)cc2)OCCCC[C@H](C)Oc2ccc(NC(=O)CCCN(C)C)cc2C1=O,active

row,Compound,cytotoxicity call
1,C[C@H]1CN([C@@H](C)CO)C(=O)c2cccc(NC(=O)c3ccc(-c4nccs4)cc3)c2O[C@H]1CN(C)S(=O)(=O)c1ccc(Cl)cc1,inactive
2,C[C@H]1CN([C@@H](C)CO)S(=O)(=O)c2ccc(C#CCC3CCCC3)cc2O[C@@H]1CN(C)C(=O)CN(C)C,inactive
3,Cc1ccc(S(=O)(=O)Nc2ccc3c(c2)CC(=O)N([C@@H](C)CO)C[C@@H](C)[C@H](CN(C)Cc2ccc(Oc4ccccc4)cc2)O3)cc1,inactive
4,C[C@H](CO)N1C[C@H](C)[C@H](CN(C)Cc2ccncc2)Oc2ccc(NS(=O)(=O)c3ccc(F)cc3)cc2CC1=O,inactive
5,C[C@H](CO)N1C[C@H](C)[C@@H](CN(C)C(=O)Nc2ccc3c(c2)OCO3)Oc2ncc(-c3ccncc3)cc2C1=O,inactive
6,CC(C)NC(=O)N(C)C[C@H]1Oc2ccc(NC(=O)Cc3ccccc3)cc2CC(=O)N([C@H](C)CO)C[C@H]1C,inactive
7,COc1ccc(CN(C)C[C@H]2OCCCC[C@@H](C)Oc3ccc(NS(=O)(=O)c4ccc(Cl)cc4)cc3C(=O)N([C@H](C)CO)C[C@@H]2C)cc1,inactive
8,Cc1cccc(/C=C2\CS/C(=C\c3cccc(C)c3)C2=O)c1,inactive
9,CC(C)[Si](C#CCCc1ccccc1)(O[C@H](c1ccccc1)c1cn(Cc2ccccc2)nn1)C(C)C,inactive
10,CC(C)(C)C(=O)OCOP(=O)(OCOC(=O)C(C)(C)C)C(C)(Oc1ccc(O)cc1)P(=O)(OCOC(=O)C(C)(C)C)OCOC(=O)C(C)(C)C,active
11,COc1ccc(NC(=O)N(C)C[C@@H]2OCCCC[C@@H](C)Oc3ccc(NC(=O)Nc4c(C)noc4C)cc3C(=O)N([C@@H](C)CO)C[C@H]2C)cc1,inactive
12,CC(CN1c2ccccc2Sc2ccccc21)N(C)C.Cl (stereo not given),active
13,N#C/C(=C\c1cccs1)c1csc2ccc(Cl)cc12,inactive
14,C[C@@H]1CN([C@@H](C)CO)C(=O)c2c(c3ccccc3n2C)-c2ccccc2CO[C@@H]1CN(C)Cc1ccc2c(c1)OCO2,inactive
15,CC(C)c1c(O)ccc2c1CCC1C(C)(C)C(=O)CCC21C (stereo not given),inactive
16,COC(=O)CNC(=O)c1ccc(S(=O)(=O)N2CCOCC2)cc1,inactive
17,F[C@H]1CCNC1,inactive
18,C[C@@H]1CN([C@@H](C)CO)C(=O)c2cc(NS(=O)(=O)c3ccc(Cl)cc3)ccc2O[C@@H](C)CCCCO[C@@H]1CN(C)C(=O)Cc1ccccc1,inactive
19,C[C@H]1CN([C@@H](C)CO)C(=O)Cc2cc(NC(=O)Nc3ccc(C(F)(F)F)cc3)ccc2O[C@@H]1CN(C)Cc1ccncc1,active
20,C[C@H]1CCCCO[C@@H](CN(C)CC2CCCCC2)[C@@H](C)CN([C@@H](C)CO)C(=O)c2cc(NC(=O)Cc3ccccc3)ccc2O1,active
21,CCS(=O)(=O)N1CCC(C(=O)N(C)C)CC1,inactive
22,COCC(=O)Nc1ccc2c(c1)OC[C@H](C)N(Cc1ccccc1OC)C[C@H](C)[C@@H](OC)CN(C)C2=O,inactive
23,C[C@H](CO)N1C[C@H](C)[C@@H](CN(C)Cc2ccc(Cl)c(Cl)c2)Oc2c(NS(=O)(=O)c3ccccc3)cccc2C1=O,active
